High-throughput results deposited in PubChem BioAssay by National Center for Advancing Translational Sciences (NCATS).
An excerpt weighted towards active compounds, which were near 19% of everything screened.
HT1080NT lethal = kills 2HG-producing HT-1080-NT fibrosarcoma cells | hit rate 1.6% among 360,000 | HT-1080-NT fibrosarcoma viability, CellTiter-Glo ATP luminescence, 48 h | Potency, µM (top dose mostly 46.1 µM), inactives show at the top dose activity, negative = less viability, usual class: cytotoxic;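 also: NT is the 2HG producing partner of a matched IDH1 knockdown line; potency is read from the fitted curve at half-maximal effect; 0% = DMSO-treated cells and -100% = media-only wells without cells; nearly all actives have a fitted effect of over 55% in size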
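750 cells/well, RPMI + 5% FBS; 2 h settle, compound pin-transfer, 48 h at 37 degrees C. CellTiter-Glo 10 min RT, luminescence. Normalized to DMSO and media-only wells.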
IL1B secr inh = inhibitors of inflammasome signaling (IL-1 beta secretion); THP-1 LPS/ATP IL-1B secretion, AlphaLISA, 16 h; stronger effect = lower value; activity change, % at 57.5 µM; hit rate 4.7% among 360,000; in the data active = activity change below about -50%; inconclusive = mostly about -30% to -49%
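Secreted IL-1B measured by AlphaLISA bead assay after 16 h compound exposure of THP-1 cells; compounds (final up to 57.5 uM) added 1 h before LPS (250 ng/mL) and ATP (1.25 mM) stimulation; lower signal means less secretion.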
HT1080 IDH1KD tx = toxicity to HT-1080 IDH1 knockdown cells (counter line); HT-1080 IDH1 knockdown viability, ATP luminescence, 48 h; Potency, µM (titrated, usually from 46.1 µM), inactives show top-dose activity, negative = toxicity, most hits filed as cytotoxic; hit rate 2% among 360,000; AID 686971;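 also: potency is read from the fitted curve at half-maximal effect; 0% = DMSO wells and -100% = cell-free medium wells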
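After a 2 h attachment period, IDH1KD HT-1080 cells took pin-transferred compound for 48 h at 37 °C; ATP-based luminescence after 10 min room-temperature reagent incubation reported viability.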
DT40 TDP1 no CPT = qHTS for Inhibitors of human tyrosyl-DNA phosphodiesterase 1 (TDP1): qHTS in cells in absence of CPT | DT40 Tdp1-/- hTDP1 cells, no CPT, ATP luminescence, 48 h | Potency, µM (titrated, usually from 46.2 µM), inactives show at the highest dose activity change, negative = growth inhibition, actives largely listed as inhibitors | hit rate 15% among 420,000; also: potency is read from the fitted curve at half-maximal effect; nearly all actives have a fitted effect of over 55% in size
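Stably hTDP1-transfected Tdp1-null chicken DT40 cells were treated with library compounds minus camptothecin and grown for at least 48 hr at 37 °C, after which cellular ATP was quantified by luminescence.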
TDP1 cell CPT = growth inhibition of DT40 Tdp1-/-;hTDP1 cells with camptothecin (screen for TDP1 inhibitors); Potency, µM (titrated, usually from 46.2 µM), for the others: at the top dose activity change, negative = growth inhibition, most hits filed as inhibitors; AID 686979; hit rate 12% among 420,000; chicken DT40 Tdp1-/-;hTDP1 cells + 20 nM CPT, ATP luminescence, 48 h; also: potency is read from the fitted curve at half-maximal effect; nearly all actives have a fitted effect of over 55% in size
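Chicken DT40 Tdp1-/- cells complemented with human TDP1, 400 cells/well, exposed to compounds plus 20 nM camptothecin for at least 48 h at 37 C; viability read as ATP content by CellTiter-Glo luminescence.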
The depositor's hits bear a star; ? = inconclusive; . = no result shown. Unless noted, calls follow the shape of the dose curve; as a rule, active = well fitted curve in the direction sought with a large enough effect; inconclusive = small, poorly fitted or top-dose-only effect, or another doubt; inactive = no such curve, though single readings can be large; an effect the other way counts as inactive or inconclusive. Unless noted, % is scaled to controls: 0 for no effect and ±100 for the full control effect.

SMILES	HT1080NT lethal	IL1B secr inh	HT1080 IDH1KD tx	DT40 TDP1 no CPT	TDP1 cell CPT
Cc1ccc2c(c1)[C@@H]1[C@H](CO2)[C@H](c2ccccc2)[C@@]2(C)C(=O)N[C@H](C)C(=O)N12	9.8%	4.0	8.9%	-11.2%	-12.3%
Fc1ccc(-c2ccnc(=S)[nH]2)cc1	7.2%	0.0	-4.9%	?	20.6µM*
Cc1ccnc(SCC(=O)N2CCN(C(c3ccccc3)c3ccccc3)CC2)n1	3.1%	-8.8	14.3%	16.4µM*	23.1µM*
CNC1(C(N)=O)CCNCC1	6.2%	14.7	3.1%	9.0%	5.1%
CC(=O)C[C@H]1c2cc(C(F)(F)F)ccc2S(=O)(=O)N1C1CCCCC1	-1.4%	?	-2.1%	20.6µM*	16.4µM*
OC(COC(c1ccc(Cl)cc1)c1ccc(Cl)cc1)CN1CCc2ccccc2C1 (configuration not stated)	20.6µM*	-79.5*	?	?	?
COc1ccc(/C=N/n2cnc3c([nH]c4ccc(F)cc43)c2=O)cc1CSc1ccccn1	28.5%	2.7	24.4%	7.31µM*	1.16µM*
CCCCc1ccc(C(=O)Nc2ccc3nc(N(CC)CC)cc(C)c3c2)cc1	.	.	.	18.4µM*	?
O=C(CCCCCNc1nc(=S)[nH]c2ccccc12)NCCc1ccccc1	-4.1%	26.5	-3.9%	?	?
COc1ccc(NC(=O)C2(C)Cc3c(-c4ccccc4)ccnc3O2)cn1 (configuration not stated)	?	64.5	?	6.51µM*	5.8µM*
CCN(C(=O)Cn1c(=O)oc2ccccc21)c1ccc(C)c(C)c1	-0.9%	1.5	1.1%	-5.1%	-24.6%
Cc1ccc(Nc2nc(CSc3nnc(-c4cccnc4)n3-c3ccccc3C)cs2)cc1	-10.3%	?	-14.8%	14.6µM*	14.6µM*
O=c1c2ccccc2ncn1-c1ccc(Cl)cc1[N+](=O)[O-]	5.6%	-2.3	1.8%	?	?
COc1ccc(-c2ccc(CCC(=O)O)n2-c2ccccc2OC)cc1	18.4µM*	81.9	16.4µM*	23.1µM*	?
CN(CCc1ccccc1)C1CCCN(S(=O)(=O)c2cccc(F)c2)C1 (configuration not stated)	-6.6%	-3.9	-2.3%	?	-1.8%
CSc1ccc(C(=O)C2CCCN(C(=O)CCn3cncn3)C2)cc1 (configuration not stated)	9.0%	2.4	16.8%	-25.2%	3.8%
Cc1cccc(OCC(=O)Nc2ccc(N3CCN(C(=O)c4ccccc4)CC3)cc2)c1	1.8%	-68.0*	5.1%	14.6µM*	?
CCN1C(=NCc2cc(OC)c(OC)c(OC)c2)N[C@@H](c2cccc(C(F)(F)F)c2)C(C(=O)OC)=C1C	-0.1%	-27.8	-21.0%	-27.6%	?
CCOC(=O)CSC1=C(C#N)C(c2ccccc2OCC)C(C#N)C(=O)N1 (configuration not stated)	?	3.7	-8.6%	18.4µM*	14.6µM*
N#CC(C#N)=C1c2cc(S(=O)(=O)NCCO)ccc2-c2ccc(S(=O)(=O)NCCO)cc21	-6.3%	?	0.2%	?	13µM*
CCN(CC)C(=O)Cn1c(=O)n(CCCC(=O)NCc2ccccc2)c(=O)c2sccc21	0.8%	-14.7	4.2%	-8.5%	-12.1%
CNS(=O)(=O)c1cn(CC(=O)NCc2cccc(OC)c2)cc1S(=O)(=O)NC	-2.8%	26.9	7.8%	14.1%	14.5%
COc1cc(NC(=S)NC(=O)c2ccc(C(C)(C)C)cc2)ccc1NC(=O)c1cccs1	?	-2.1	?	18.4µM*	?
CC(C)(C)NCC(O)COc1ccc(Br)cc1 (configuration not stated)	-8.1%	?	-2.2%	-3.8%	-18.9%
CC(C)c1ccc(/C=C/C(=O)Nc2nc3ccc([N+](=O)[O-])cc3s2)cc1	0.2%	20.6	3.6%	-19.0%	-0.6%
SMILES	HT1080NT lethal	IL1B secr inh	HT1080 IDH1KD tx	DT40 TDP1 no CPT	TDP1 cell CPT
CCOC(=O)c1[nH]c(C)c(C(=O)OCC(=O)N(Cc2ccccc2)C(C)C)c1C	-13.8%	?	-16.3%	14.6µM*	?
COc1cc(/C=C2\SC(=O)NC2=O)ccc1OCC(=O)N1CCOCC1	-1.9%	2.4	0.1%	-16.3%	11.5%
CC1CCN(c2c(NCc3ccc(C(=O)N4c5ccccc5CC4C)cc3)c(=O)c2=O)CC1 (configuration not stated)	-11.9%	-1.4	-3.5%	23.1µM*	18.4µM*
Fc1ccc(NC(=S)N2CCN(c3ccccn3)CC2)cc1Cl	-8.1%	13.9	-7.1%	-16.8%	?
COc1cccc(CNCCc2c[nH]c3ccccc23)c1OCc1ccccc1	20.6µM*	.	16.4µM*	9.2µM*	7.31µM*
CNc1cnc(-c2ccc(C(=O)N3CCOCC3)cc2)cn1	?	21.9	0.0%	-5.0%	?
COc1cccc(-c2cccc(NC(=O)C3CCN(Cc4ccon4)CC3)c2)c1	1.6%	-6.5	11.9%	2.2%	-1.5%
Cc1ccc(S(=O)(=O)N2CCN(S(=O)(=O)c3ccc(C)cc3)C2c2ccccc2)cc1	3.5%	23.1	-0.3%	?	17.8µM*
CCOC(=O)c1[nH]c(C)c(C(=O)c2cc(F)ccc2F)c1C	0.708µM*	53.5	0.447µM*	0.82µM*	0.82µM*
CCOC(=O)[C@@H]1[C@H]2COc3cc(OC)ccc3[C@H]2N2C(=O)N(c3cccc(F)c3)C(=O)[C@@]12C	0.0%	-17.9	2.0%	?	?
COc1ccc2nc(NC(=O)c3cccnc3SC)sc2c1	-14.9%	-3.5	-1.4%	?	-13.0%
Cc1cc(C(=O)N[C@H](c2ccccc2)[C@@]2(C)C[C@@H]2[C@@H](C)C(=O)Nc2ccc3ccccc3c2)n(C)n1	-24.0%	0.0	-16.2%	23.1µM*	?
Cc1cc2c(=O)n(C)c(SCC(=O)NCC3CCCO3)nc2s1 (configuration not stated)	1.7%	16.1	1.5%	-1.5%	5.9%
COc1ccc(S(=O)(=O)N2CCCCCC2)cc1C(=O)N(C)Cc1ccco1	-0.5%	-0.6	2.8%	18.4µM*	25.9µM*
CCc1ccc(CNC(=O)C2CCN(S(=O)(=O)N3CCC(C)CC3)CC2)cc1	-3.1%	-1.8	1.5%	25.9µM*	?
CC(C)C(=O)Nc1cccc(-c2cn3ccccc3n2)c1	15.9%	0.0	17.0%	1.5%	-8.5%
O=C1C(Nc2ccccc2)=C/C(=N/S(=O)(=O)c2cccs2)c2ccccc21	?	-98.7*	?	4.61µM*	2.91µM*
CC(NC(=O)COC(=O)c1cc(NS(=O)(=O)c2ccc(Cl)c([N+](=O)[O-])c2)ccc1O)C1CC2CCC1C2 (configuration not stated)	?	-107.4*	?	?	?
Cc1ccc(OCCCCn2nnc3sc4c(c3c2=O)CCCC4)cc1	.	.	.	-0.6%	-11.3%
